Test results taken from article PMC4336329 (PLoS ONE, 2015).
The whole screen tested about 310,000 compounds, of which about 2,200 (0.71%) showed an effect of 50% or more. Effects have a minus sign here. What follows is part of a selection rich in strong results, with near analogues and random picks from the rest.

Target: human ether-à-go-go-related gene (hERG) potassium channel (human, UniProt Q12809)
Assay: primary screen, population patch clamp on CHO cells stably expressing hERG; higher = less effect of the substance

Sequence of human ether-à-go-go-related gene (hERG) potassium channel (Q12809 whole entry, looked up): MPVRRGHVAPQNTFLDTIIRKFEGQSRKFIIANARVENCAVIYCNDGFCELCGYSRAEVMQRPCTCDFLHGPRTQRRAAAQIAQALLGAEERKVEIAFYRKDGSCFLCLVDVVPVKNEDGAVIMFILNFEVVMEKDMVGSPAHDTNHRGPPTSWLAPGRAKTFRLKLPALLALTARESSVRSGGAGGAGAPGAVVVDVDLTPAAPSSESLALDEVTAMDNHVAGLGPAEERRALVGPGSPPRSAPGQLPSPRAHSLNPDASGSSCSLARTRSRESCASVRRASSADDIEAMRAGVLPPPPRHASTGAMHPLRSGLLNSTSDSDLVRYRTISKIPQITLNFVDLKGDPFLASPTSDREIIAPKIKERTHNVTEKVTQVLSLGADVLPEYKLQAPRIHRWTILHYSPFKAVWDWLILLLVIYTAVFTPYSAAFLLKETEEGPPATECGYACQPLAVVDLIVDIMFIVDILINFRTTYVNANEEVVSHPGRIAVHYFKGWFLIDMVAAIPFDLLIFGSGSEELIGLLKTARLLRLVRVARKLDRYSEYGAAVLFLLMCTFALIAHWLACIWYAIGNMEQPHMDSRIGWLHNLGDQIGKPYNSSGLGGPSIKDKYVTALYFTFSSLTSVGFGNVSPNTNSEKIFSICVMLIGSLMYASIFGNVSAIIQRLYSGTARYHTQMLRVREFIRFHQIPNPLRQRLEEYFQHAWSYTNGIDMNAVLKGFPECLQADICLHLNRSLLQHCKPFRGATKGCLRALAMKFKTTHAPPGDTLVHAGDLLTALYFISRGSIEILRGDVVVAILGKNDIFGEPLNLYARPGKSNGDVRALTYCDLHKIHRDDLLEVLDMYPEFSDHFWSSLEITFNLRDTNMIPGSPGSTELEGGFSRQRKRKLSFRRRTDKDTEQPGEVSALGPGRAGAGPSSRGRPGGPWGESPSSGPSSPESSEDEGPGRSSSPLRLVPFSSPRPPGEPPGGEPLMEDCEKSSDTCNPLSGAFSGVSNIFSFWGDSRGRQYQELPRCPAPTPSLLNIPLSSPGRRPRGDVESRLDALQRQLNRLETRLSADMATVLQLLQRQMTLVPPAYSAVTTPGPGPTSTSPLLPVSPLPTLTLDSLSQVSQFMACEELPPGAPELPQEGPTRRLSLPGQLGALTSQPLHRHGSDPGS

| Structure (SMILES) | hERG current change (%, negative = inhibition) at 1uM [%] |
| --- | --- |
| CCNC(=O)/C(=C/c1cccc([N+](=O)[O-])c1)NC(=O)c1ccc(C)cc1 | -17.3 |
| COc1ccc(NS(=O)(=O)c2cccs2)cc1S(=O)(=O)N1CCOCC1 | 14.7 |
| CCC(=O)N1CCN(c2ccc(Cl)cc2NC(=O)c2ccc([N+](=O)[O-])o2)CC1 | 0.198 |
| CCOC(=O)C(Cc1c(F)cccc1F)(NC(C)=O)C(=O)OCC | 8.71 |
| OCCC1CN(CCCc2ccccc2)CCN1CCc1ccccc1 (centres unmarked) | -32.3 |
| CCc1cccc(CC)c1NC(=O)CN1C2CCCC1CC(NC(=O)Nc1cccc(OC)c1)C2 (centres unmarked) | 9.12 |
| COc1cc2c(cc1OC)CN(c1nc(CN3CCCCC3)nc3sc4c(c13)CCCC4)CC2 | -57.3 |
| CCN(CC)CCC(c1ccc(OC)cc1)c1c(O)cc(OC)cc1OC (centres unmarked) | -25.8 |
| OCCCNc1nc(-c2ccccc2)c2cc(Cl)ccc2n1 | 5.65 |
| CC(=O)c1ccc(NC(=O)C(C)N2CCN(C/C=C/c3ccccc3)CC2)cc1 (centres unmarked) | -41 |
| COC(=O)c1c(NC(=O)c2cccs2)sc2c1CCC(C)C2 (centres unmarked) | 9.97 |
| O=C(O)CC(NC(=S)NCc1ccccc1)C(=O)O (centres unmarked) | -7.52 |
| COc1cccc(C(=O)C2CCCN(Cc3ccc(OC)c(Cn4cncn4)c3)C2)c1 (centres unmarked) | -20.2 |
| Cc1cc2ccccc2c(=O)n1CC(=O)NCc1ccco1 | 18.5 |
| CCN(CC1CCCN(CCc2cccc(F)c2)C1)C(=O)c1ccc(CSC)o1 (centres unmarked) | -52 |
| C=CCON/C(CCC)=C1\C(=O)CC(C)(C)CC1=NC | 18.6 |
| c1ccc(CSc2nnc3ccc(-c4ccncc4)nn23)cc1 | -12 |
| CCCCn1c(=N)n(CC(O)COc2ccccc2)c2ccccc21 (centres unmarked) | -68 |
| CN(C)S(=O)(=O)Oc1ccsc1C(=O)Nc1ccccc1Cl | 5.7 |
| O=C(CN1CCN(C(=O)N2CCCCC2)CC1)Nc1ccc(F)cc1 | -76.5 |
| Clc1ccc(CSc2nnc(-c3cccnc3)n2Cc2ccco2)c(Cl)c1 | -42.3 |
| Cc1ccc2[nH]c3c(=O)n(CCC4=CCCCC4)cnc3c2c1 | 11 |
| CCOC(=O)N1CCC(NC(=O)c2cnn3cccnc23)CC1 | -4.76 |
| O=c1ccc(-c2nc3cc(Cl)ccc3n2Cc2ccccc2)c[nH]1 | -45 |
| Cc1ccc(OCC(O)CN2CCN(Cc3ccc4c(c3)OCO4)CC2)cc1C.Cl (centres unmarked) | 5.88 |
| O=C1CCN(CCc2ccccc2)CCN1[C@H](CO)c1ccccc1 | -7.26 |
| CCc1noc(C)c1C(=O)NNC(=O)c1cc(OC)cc(OC)c1 | 9.15 |
| Cc1cc(C)cc(NC(=S)NCCN(C2CCCCC2)C2CCCC2)c1 | -59.7 |
| CCCCCn1c(CN2CCN(Cc3ccccc3)CC2)nc2c1c(=O)n(C)c(=O)n2C | -57.9 |
